Bioassay records as filed in PubChem.
The full list was thinned out, with hits kept by preference.
AmpC no deterg: qHTS Inhibitors of AmpC Beta-Lactamase (assay without detergent). Potency, µM (top dose mostly 57.1 µM), hits mostly inhibitors. AmpC nitrocefin hydrolysis, absorbance 480 nm, 0.0001% Triton. 0.52% of 330,000 active. P00811; further: nearly all actives have a fitted effect of over 20% in size
Target sequence (P00811 whole entry, looked up): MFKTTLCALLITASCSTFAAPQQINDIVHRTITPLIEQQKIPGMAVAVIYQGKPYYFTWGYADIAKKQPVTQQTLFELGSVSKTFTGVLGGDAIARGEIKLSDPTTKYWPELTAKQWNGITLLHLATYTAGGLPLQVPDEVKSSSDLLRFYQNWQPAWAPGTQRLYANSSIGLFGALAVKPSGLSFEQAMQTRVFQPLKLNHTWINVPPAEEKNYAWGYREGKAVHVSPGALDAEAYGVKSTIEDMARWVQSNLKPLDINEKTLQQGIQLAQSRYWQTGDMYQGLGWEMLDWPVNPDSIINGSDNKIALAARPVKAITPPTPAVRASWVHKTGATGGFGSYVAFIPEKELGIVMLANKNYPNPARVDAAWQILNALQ
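AmpC (5.3 nM in the dispensed reagent) in 20 mM phosphate pH 7.0 with 0.01% (detergent screen) or 0.0001% Triton X-100 was preincubated with compounds for 15 min at room temperature. Nitrocefin was then added from an 800 uM solution, and hydrolysis was followed at 480 nm.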
Shiga toxin inh: A qHTS for Small Molecule Inhibitors of Shiga Toxin | 9.2% of 290,000 active | AID 2315, 2010 | inhibition, % at 38.7 µM | Vero cells, Shiga toxin protein synthesis inhibition reporter; in the data active means inhibition mostly above about 28%, no sharp cut-off; inactive means mostly below about 43%
Cycloheximide cs: Cycloheximide Counterscreen for Small Molecule Inhibitors of Shiga Toxin; max response, %; cell reporter, cycloheximide protein synthesis inhibition counterscreen; AID 2314, 2010; 12% of 300,000 active; in the data active means max response mostly above about 13%, no sharp cut-off; inactive means mostly below about 14%; further: read at 38.3 µM for the half of the compounds with a filed dose
NS1 function inh: qHTS Assay for Inhibitors of Influenza NS1 Protein Function | Potency, µM (doses to about 46.1 µM) | 0.4% of 270,000 active; calls by dose curve; further: actives are rising curves; nearly all actives have a fitted effect of over 50% in size
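S. cerevisiae expressing influenza A NS1, grown in glucose, washed, then diluted 1:100 into pH 6.0 -URA galactose medium with 23 nl compound. Growth recovery read as OD600; NS1-free strain serves as control.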
AmpC detergent: qHTS Inhibitors of AmpC Beta-Lactamase (assay with detergent); P00811; AmpC hydrolysis of nitrocefin, absorbance 480 nm, 0.01% Triton; Potency, µM (top dose mostly 114 µM), actives largely listed as inhibitors; 0.041% of 370,000 active; further: nearly all actives have a fitted effect of over 25% in size
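AmpC (5.3 nM in the dispensed reagent) in 20 mM phosphate pH 7.0 with 0.01% (detergent screen) or 0.0001% Triton X-100 was preincubated with compounds for 15 min at room temperature. Nitrocefin was then added from an 800 uM solution, and hydrolysis was followed at 480 nm.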
Flu NS1 inh: Assay for Inhibitors of Influenza NS1 Protein Function: Hit Validation. shares compounds with NS1 function inh. influenza NS1 function cell assay, 15-point titration. activity change, negative = inhibition, % at 32.9 µM. 1,400 tested, under 10 active. AID 492980, 2010; calls by dose curve
PR8 titer: Assay for Inhibitors of Influenza NS1 Protein Function: Influenza virus replication assay in MDCK cells infected with virus A/PR/8/34; shares compounds with NS1 function inh; MDCK infected influenza A/PR/8/34, virus titer TCID50; active compounds read low; virus titer (log TCID50), log10 TCID50 at 5 µM; 30% of 95 active; AID 504647, 2011; call rule not given here
Hits are given with their value; i = inactive; ? = inconclusive; nt = no result given; + = active, no number; ! = not active in a repeat; [ ] = dose if it differs, or a comment. Unless noted, the call rests on the fitted dose curve; in most records, active means well fitted curve in the direction sought with a large enough effect; inconclusive means small, poorly fitted or top-dose-only effect, or another doubt; inactive means no such curve, though single readings can be large; an effect the other way counts as inactive or inconclusive.

SMILES | AmpC no deterg | Shiga toxin inh | Cycloheximide cs | NS1 function inh | AmpC detergent | Flu NS1 inh | others
Cc1cccc(C)c1OCc1cc(C(=O)NC2CCC(O)CC2)no1 (stereo unspecified) | i | i | i | i | i | nt
O=C(Nc1nc2ccc(F)cc2s1)c1nc(S(=O)(=O)Cc2ccccc2)ncc1Cl | nt | nt | nt | nt | i | nt
Nc1ccccc1OCCOCCOc1ccccc1N | i | i | i | 5µM | i | i
CCN(Cc1ccccc1)C(=O)c1cc2c(=O)[nH]c3ccc(C)cc3c2s1 | nt | nt | nt | nt | i | nt
Cc1ccc(N(CC(=O)Nc2cccc(C)c2)S(=O)(=O)c2cccc3nonc23)cc1 | i | i | i | 7.1µM | i | i | PR8 titer=i
CCOC(=O)C1=C(c2ccccc2)NC(SCC(=O)Nc2ccccc2C)=C(C#N)C1c1ccco1 (stereo unspecified) | i | i | i | 11µM | i | ?
O=C(NNc1nc(-c2ccccc2)c2cc(Br)ccc2n1)c1ccc(S(=O)(=O)N2CCOCC2)cc1 | i | i | i | 11µM | i | i
CCc1ccc(NC(=O)c2cc(-c3ccc(F)cc3)on2)cc1 | i | i | i | nt | i | nt
O=c1cc(-c2ccccc2)oc2ccc(Br)cc12 | i | nt | nt | nt | nt | nt
COc1ccc(S(=O)(=O)Nc2cc(C(=O)NC3CCCCCC3)ccc2N2CCOCC2)cc1 | i | i | i | 10µM | i | i
COc1ccc(N2CCN(C(=O)c3ccc(NS(=O)(=O)c4ccccc4)cc3)CC2)cc1 | i | i | 20.3 | 12.6µM | i | i
Cc1cccc(OCc2nnc(SCC(=O)N3c4ccccc4CCc4ccccc43)o2)c1 | i | i | i | 13µM | i | i | PR8 titer=i
C[C@H]1C=C(C(=O)NCc2ccccc2)O[C@@H](OCc2ccc(CO)cc2)C1 | i | i | i | i | i | nt
O=C(NNc1nc(-c2ccc(Cl)cc2)cs1)c1ccco1 | i | 41 | 39 | 3.2µM | i | i
O=C1Nc2cc(S(=O)(=O)N3CCCC3)ccc2N2CCCC12 (stereo unspecified) | i | i | i | 13µM | i | i
CC(C)NC(=O)C1CCCN(S(=O)(=O)c2cccs2)C1 (stereo unspecified) | i | i | i | 2.2µM | i | i
COC(=O)C1=C(C)OC(N)=C(C#N)C1c1c(C)nn(C)c1C (stereo unspecified) | i | i | i | 2.2µM | i | i
CN1CCN(/N=C/c2ccc(N(c3ccccc3)c3ccccc3)cc2)CC1 | i | i | i | i | i | nt
Cc1ccccc1CSCC(=O)Nc1ccccc1-c1ccccc1 | i | i | i | i | i | nt
O=C(c1ccc(=O)[nH]n1)N1CCc2ccccc2C1 | i | i | i | i | i | nt
Cn1nc(-c2ccccc2)c(C#N)c1Sc1cccc(Cl)c1 | i | i | i | ? | i | i
O=C(NCc1ccccc1Cl)c1ccc[nH]1 | i | i | i | i | i | nt
Cc1ccc(Sc2ncccc2C(=O)O)cc1C | i | i | i | ? | i | i
C=C1[C@@H]2CC[C@H](C2)C1(C)C | nt | i | i | nt | nt | nt
COc1ccccc1OCC(=O)NCCSCc1cccc(Cl)c1 | i[2.29 µM] | i | i | i | i | nt
SMILES | AmpC no deterg | Shiga toxin inh | Cycloheximide cs | NS1 function inh | AmpC detergent | Flu NS1 inh | others
O=C(Cn1cnc2scc(-c3ccc(Cl)cc3)c2c1=O)N1CCOCC1 | i | i | i | ? | i | i
N#CCCn1cc(C(CC(=O)c2ccc(Br)cc2)C(=O)O)c2ccccc21 (stereo unspecified) | i | i | i | 8.9µM | i | i
O=C(NCc1cccnc1)NC1CCCCC1 | nt | i | i | i | i | nt
CCc1nnc(SCC(=O)Nc2ccc(Cl)cc2F)c2cc3occc3n12 | nt | nt | nt | nt | i | nt
COc1ccc(-n2nc([N+](=O)[O-])c(=NCCc3cccc(C)c3)n2O)cc1 | i | i | i | nt | i | nt
COc1ccc(CCNC(=O)Cn2ccc3cc(S(=O)(=O)N4CCCC4)ccc32)cc1OC | i | i | i | 2.51µM | i | i
CCOC(=O)c1ccc(NC(=O)CCc2c(C)nc3nc[nH]n3c2=O)cc1 | nt | nt | nt | nt | i | nt
COc1ccc(N/N=C(\C#N)C(=N)SCc2ccccc2)cc1 | i | i | i | nt | i | nt
CCc1ccc(CNC(=O)Cn2c(-c3cccs3)cc3cc(F)ccc32)cc1 | nt | nt | nt | nt | i | nt
O=C(Nc1ccc(Oc2ccc(NC(=O)c3ccco3)c(NC(=O)c3ccco3)c2)cc1)c1ccco1 | i | i | i | 8.9µM | i | i | PR8 titer=i
Cn1cccc1C(=O)NC(=O)COC(=O)c1ccc(O)cc1 | i | i | i | 10µM | i | i
Cc1cccc(NC(=O)CN2C(=O)c3cccc4cccc2c34)c1C | nt | nt | nt | nt | i | nt
Cc1ccc(NC(=O)CN2C(=O)S/C(=C/c3ccc(-c4cccc(C(=O)O)c4)o3)C2=O)cc1 | i | i | i | i | i | nt
COc1ccc2[nH]c(=O)c(CNc3cccc(C)c3)cc2c1 | i | i | 29 | 2.8µM | i | i
CC(=O)CC(=O)Nc1ccc(Cl)cn1 | i | i | i | i | i | nt
COc1cc2c(cc1OC)C(c1cc(OC)c(O)c(OC)c1)CC(=O)N2 (stereo unspecified) | nt | nt | nt | nt | i | nt
CCOC(=O)C1=C(c2ccccc2)NC(SCC(=O)Nc2cccc(C)c2)=C(C#N)C1c1ccco1 (stereo unspecified) | i | i | i | ? | i | i
CCc1nn2c(=O)cc(COC(=O)c3cccc(NC(=O)c4cccs4)c3)nc2s1 | nt | nt | nt | nt | i | nt
CCCC(C)c1nnc(NC(=O)C(=O)OCC)s1 (stereo unspecified) | i[2.29 µM] | i | i | i | i | nt
O=C(Cc1c(F)cccc1Cl)Nc1ccncc1 | i | i | i | i | ? | nt
Cc1cc(C)cc(NC(=O)CNS(=O)(=O)c2ccc3nc(C)sc3c2)c1 | nt | nt | nt | nt | i | nt
Cc1ccc(-c2cc(C(=O)Nc3ccc(S(=O)(=O)Nc4nc(C)cc(C)n4)cc3)c3ccccc3n2)cc1 | i | i | i | 14µM | i | i
Cc1c(Cl)cnc(NC(=O)COC(=O)c2cccc(S(=O)(=O)N3c4ccccc4CC3C)c2)c1Cl (stereo unspecified) | i | i | i | 11µM | i | i
